Experimental data from the supplement of paper PMC10849652.
About 7,900 targets were measured; listed, in parts, are those with a hit and a random draw of the rest. About 0.6% of all pairs of compound and target were hits. A number with no mark means an inactive call.

How the values were obtained:
Test in all cases: log2 fold change, soluble protein after heating vs DMSO (PISA); higher = thermal stabilisation; K562 cells, 10 uM, 30 min; active = over 0.2 and 3.5 SD of the protein, either way, in both replicates (recomputed)
bafetinib = compound: Cc1ccc(NC(=O)c2ccc(CN3CC[C@H](N(C)C)C3)c(C(F)(F)F)c2)cc1Nc1nccc(-c2cncnc2)n1 [bafetinib]
Outline: (§1)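 Soluble protein was defined as the supernatant after 21,000xg for 90 min. It came from K562 cells at 2×10^6 cells/mL given 10 μM compound for 30 min, heated in aliquots for 3 min across 48°C-58°C, pooled, and extracted in PBS with 0.5% NP-40 at 4°C, and was quantified by TMTpro 16plex LC-MS/MS with equalised channel sums. Thermal stability against control samples, from duplicates, is reported as log2 fold change.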

[1] = compound: Cc1cccc(CC(=O)N2CCc3c2ccc(-c2cn(C)c4ncnc(N)c24)c3F)n1
Outline: as §1

nilotinib = compound: Cc1cn(-c2cc(NC(=O)c3ccc(C)c(Nc4nccc(-c5cccnc5)n4)c3)cc(C(F)(F)F)c2)cn1 [nilotinib]
Outline: as §1

[2] = compound: Cc1nc(Nc2n[nH]c3c2CN(C(=O)N[C@H](CN(C)C)c2ccccc2)C3(C)C)c2sccc2n1
Outline: as §1

dasatinib = compound: Cc1nc(Nc2ncc(C(=O)Nc3c(C)cccc3Cl)s2)cc(N2CCN(CCO)CC2)n1 [dasatinib]
Outline: as §1

[3] = compound: Cc1ncc(-c2ccnc(Nc3ccc(S(C)(=O)=O)cc3)n2)n1C(C)C
Outline: as §1

[4] = compound: Cn1cc(-c2ccc3c(c2)CCN3C(=O)Cc2cccc(C(F)(F)F)c2)c2c(N)ncnc21
Outline: as §1

[5] = compound: Cn1cc(-c2ccc3nnc(C(F)(F)c4ccc5ncccc5c4)n3n2)cn1
Outline: as §1

tipifarnib = compound: Cn1cncc1[C@@](N)(c1ccc(Cl)cc1)c1ccc2c(c1)c(-c1cccc(Cl)c1)cc(=O)n2C [tipifarnib]
Outline: as §1

mubritinib = compound: FC(F)(F)c1ccc(/C=C/c2nc(COc3ccc(CCCCn4ccnn4)cc3)co2)cc1 [mubritinib]
Outline: as §1

[6] = compound: NC(=O)Nc1cc(-c2cccc(F)c2)sc1C(=O)N[C@H]1CCCNC1
Outline: as §1

[7] = compound: NC(=O)c1cnc(N[C@@H]2CCCC[C@@H]2N)nc1Nc1cccc(-n2nccn2)c1
Outline: as §1

[8] = compound: NC1(c2ccc(-c3nc4ccn5c(=O)[nH]nc5c4cc3-c3ccccc3)cc2)CCC1
Outline: as §1

[9] = compound: NCC(=O)Nc1ccc(-n2nc(C(F)(F)F)cc2-c2ccc3c(ccc4ccccc43)c2)cc1
Outline: as §1

entinostat = compound: Nc1ccccc1NC(=O)c1ccc(CNC(=O)OCc2cccnc2)cc1 [entinostat]
Outline: as §1

vorinostat = compound: O=C(CCCCCCC(=O)Nc1ccccc1)NO [vorinostat]
Outline: as §1

citarinostat = compound: O=C(CCCCCCNC(=O)c1cnc(N(c2ccccc2)c2ccccc2Cl)nc1)NO [citarinostat]
Outline: as §1

silmitasertib = compound: O=C(O)c1ccc2c(c1)nc(Nc1cccc(Cl)c1)c1ccncc12 [silmitasertib]
Outline: as §1

[10] = compound: O=C1NC(=O)C(c2cnc3ccccn23)=C1c1cn2c3c(cc(F)cc13)CN(C(=O)N1CCCCC1)CC2
Outline: as §1

[11] = compound: c1cc(OCCN2CCCCC2)cc(-c2n[nH]c3ccc(-c4nnc[nH]4)cc23)c1
Outline: as §1

UniProt Q13555, sequence (Q13555 whole entry, looked up): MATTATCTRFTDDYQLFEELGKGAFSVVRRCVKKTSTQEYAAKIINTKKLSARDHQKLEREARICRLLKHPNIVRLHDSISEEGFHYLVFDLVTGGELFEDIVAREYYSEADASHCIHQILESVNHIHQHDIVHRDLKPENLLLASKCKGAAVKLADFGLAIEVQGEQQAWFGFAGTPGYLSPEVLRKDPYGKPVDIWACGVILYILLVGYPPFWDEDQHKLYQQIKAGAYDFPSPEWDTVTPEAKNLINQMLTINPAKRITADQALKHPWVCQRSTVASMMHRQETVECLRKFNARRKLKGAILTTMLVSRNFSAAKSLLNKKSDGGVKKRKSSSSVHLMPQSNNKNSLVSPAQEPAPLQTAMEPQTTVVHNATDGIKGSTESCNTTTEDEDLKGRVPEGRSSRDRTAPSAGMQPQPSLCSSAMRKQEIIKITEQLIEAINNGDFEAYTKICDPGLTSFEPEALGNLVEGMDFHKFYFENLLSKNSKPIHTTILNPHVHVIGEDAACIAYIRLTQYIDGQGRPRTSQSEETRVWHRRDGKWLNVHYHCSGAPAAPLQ
UniProt Q9Y5S2, sequence (Q9Y5S2 whole entry, looked up): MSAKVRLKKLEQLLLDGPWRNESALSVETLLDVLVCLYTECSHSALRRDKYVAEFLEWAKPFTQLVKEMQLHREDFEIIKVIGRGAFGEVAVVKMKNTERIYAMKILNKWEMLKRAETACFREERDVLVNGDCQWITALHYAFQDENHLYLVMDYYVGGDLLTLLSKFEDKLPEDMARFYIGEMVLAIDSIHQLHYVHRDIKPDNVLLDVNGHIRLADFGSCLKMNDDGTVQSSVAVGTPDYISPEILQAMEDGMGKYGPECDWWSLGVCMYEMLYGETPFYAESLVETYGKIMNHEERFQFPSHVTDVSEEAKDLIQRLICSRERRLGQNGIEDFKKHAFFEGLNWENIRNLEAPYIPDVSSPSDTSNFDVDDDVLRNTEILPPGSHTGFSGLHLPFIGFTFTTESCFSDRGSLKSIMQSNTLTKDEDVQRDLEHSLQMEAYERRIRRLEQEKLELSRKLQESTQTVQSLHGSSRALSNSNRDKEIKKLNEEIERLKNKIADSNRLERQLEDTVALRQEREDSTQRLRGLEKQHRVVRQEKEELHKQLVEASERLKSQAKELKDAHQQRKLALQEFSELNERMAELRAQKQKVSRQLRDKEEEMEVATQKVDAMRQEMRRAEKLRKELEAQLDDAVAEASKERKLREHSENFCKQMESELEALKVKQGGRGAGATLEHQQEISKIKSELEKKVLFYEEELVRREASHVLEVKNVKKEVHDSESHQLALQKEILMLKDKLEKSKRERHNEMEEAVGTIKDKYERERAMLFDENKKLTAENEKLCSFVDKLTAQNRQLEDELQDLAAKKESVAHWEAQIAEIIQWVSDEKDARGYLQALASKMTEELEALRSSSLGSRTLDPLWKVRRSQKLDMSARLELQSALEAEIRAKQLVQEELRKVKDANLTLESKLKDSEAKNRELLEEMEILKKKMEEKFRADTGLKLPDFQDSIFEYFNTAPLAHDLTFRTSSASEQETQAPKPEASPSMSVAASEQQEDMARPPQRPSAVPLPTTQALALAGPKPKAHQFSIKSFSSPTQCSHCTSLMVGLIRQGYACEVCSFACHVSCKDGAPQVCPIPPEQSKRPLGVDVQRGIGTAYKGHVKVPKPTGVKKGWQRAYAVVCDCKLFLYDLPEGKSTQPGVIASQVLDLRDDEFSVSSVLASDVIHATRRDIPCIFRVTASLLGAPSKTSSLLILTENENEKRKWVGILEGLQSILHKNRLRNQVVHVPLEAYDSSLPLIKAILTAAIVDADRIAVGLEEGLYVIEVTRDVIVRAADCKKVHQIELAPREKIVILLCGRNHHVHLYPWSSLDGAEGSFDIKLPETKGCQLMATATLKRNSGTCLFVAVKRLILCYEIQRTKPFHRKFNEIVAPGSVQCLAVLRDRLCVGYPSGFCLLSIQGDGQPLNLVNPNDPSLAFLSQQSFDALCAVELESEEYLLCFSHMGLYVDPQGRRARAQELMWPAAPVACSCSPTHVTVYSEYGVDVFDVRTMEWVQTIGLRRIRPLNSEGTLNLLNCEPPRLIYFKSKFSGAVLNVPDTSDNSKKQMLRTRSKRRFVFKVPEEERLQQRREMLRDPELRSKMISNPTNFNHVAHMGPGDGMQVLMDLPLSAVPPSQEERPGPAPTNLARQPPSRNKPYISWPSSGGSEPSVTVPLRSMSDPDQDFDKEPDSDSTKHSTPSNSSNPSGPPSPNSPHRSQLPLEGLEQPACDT
UniProt P08174, sequence (P08174 whole entry, looked up): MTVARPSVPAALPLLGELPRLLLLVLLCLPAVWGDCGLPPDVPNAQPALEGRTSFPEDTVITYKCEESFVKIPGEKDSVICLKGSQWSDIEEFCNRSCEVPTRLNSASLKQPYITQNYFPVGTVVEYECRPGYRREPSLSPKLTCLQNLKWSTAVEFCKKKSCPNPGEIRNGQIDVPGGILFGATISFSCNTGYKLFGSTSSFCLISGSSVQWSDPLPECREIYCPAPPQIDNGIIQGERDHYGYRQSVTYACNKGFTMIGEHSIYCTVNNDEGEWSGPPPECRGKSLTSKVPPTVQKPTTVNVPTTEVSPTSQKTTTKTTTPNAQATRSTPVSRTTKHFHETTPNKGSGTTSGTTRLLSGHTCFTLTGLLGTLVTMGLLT
UniProt Q8IUI8, sequence (Q8IUI8 whole entry, looked up): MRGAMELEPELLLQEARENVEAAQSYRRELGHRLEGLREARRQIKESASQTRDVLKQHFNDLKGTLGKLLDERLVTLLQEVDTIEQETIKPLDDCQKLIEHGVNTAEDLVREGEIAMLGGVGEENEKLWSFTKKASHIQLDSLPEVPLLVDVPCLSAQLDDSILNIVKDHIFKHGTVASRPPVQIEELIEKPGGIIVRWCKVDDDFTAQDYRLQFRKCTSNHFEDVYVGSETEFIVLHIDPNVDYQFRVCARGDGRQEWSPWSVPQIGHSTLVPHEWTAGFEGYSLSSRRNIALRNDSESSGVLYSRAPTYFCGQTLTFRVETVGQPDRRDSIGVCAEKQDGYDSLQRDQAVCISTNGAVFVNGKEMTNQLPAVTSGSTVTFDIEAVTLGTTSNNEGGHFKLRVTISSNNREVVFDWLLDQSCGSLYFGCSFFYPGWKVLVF
UniProt Q8N1A6, sequence (Q8N1A6 whole entry, looked up): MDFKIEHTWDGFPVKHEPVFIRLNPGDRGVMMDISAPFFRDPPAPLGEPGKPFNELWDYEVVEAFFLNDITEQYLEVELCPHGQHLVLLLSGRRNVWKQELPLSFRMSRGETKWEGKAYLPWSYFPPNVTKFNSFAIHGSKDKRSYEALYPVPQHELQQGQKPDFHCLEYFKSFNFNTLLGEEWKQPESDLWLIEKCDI
UniProt P46109, sequence (P46109 whole entry, looked up): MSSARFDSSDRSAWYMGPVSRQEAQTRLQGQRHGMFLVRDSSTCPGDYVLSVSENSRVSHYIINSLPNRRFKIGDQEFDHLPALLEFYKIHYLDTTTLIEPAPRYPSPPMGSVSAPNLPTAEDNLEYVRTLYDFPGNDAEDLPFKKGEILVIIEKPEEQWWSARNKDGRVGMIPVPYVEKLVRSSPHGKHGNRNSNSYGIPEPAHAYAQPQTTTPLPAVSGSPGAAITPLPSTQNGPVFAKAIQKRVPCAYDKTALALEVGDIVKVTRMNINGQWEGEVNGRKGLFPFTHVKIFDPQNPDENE
UniProt Q8IWX8, sequence (Q8IWX8 whole entry, looked up): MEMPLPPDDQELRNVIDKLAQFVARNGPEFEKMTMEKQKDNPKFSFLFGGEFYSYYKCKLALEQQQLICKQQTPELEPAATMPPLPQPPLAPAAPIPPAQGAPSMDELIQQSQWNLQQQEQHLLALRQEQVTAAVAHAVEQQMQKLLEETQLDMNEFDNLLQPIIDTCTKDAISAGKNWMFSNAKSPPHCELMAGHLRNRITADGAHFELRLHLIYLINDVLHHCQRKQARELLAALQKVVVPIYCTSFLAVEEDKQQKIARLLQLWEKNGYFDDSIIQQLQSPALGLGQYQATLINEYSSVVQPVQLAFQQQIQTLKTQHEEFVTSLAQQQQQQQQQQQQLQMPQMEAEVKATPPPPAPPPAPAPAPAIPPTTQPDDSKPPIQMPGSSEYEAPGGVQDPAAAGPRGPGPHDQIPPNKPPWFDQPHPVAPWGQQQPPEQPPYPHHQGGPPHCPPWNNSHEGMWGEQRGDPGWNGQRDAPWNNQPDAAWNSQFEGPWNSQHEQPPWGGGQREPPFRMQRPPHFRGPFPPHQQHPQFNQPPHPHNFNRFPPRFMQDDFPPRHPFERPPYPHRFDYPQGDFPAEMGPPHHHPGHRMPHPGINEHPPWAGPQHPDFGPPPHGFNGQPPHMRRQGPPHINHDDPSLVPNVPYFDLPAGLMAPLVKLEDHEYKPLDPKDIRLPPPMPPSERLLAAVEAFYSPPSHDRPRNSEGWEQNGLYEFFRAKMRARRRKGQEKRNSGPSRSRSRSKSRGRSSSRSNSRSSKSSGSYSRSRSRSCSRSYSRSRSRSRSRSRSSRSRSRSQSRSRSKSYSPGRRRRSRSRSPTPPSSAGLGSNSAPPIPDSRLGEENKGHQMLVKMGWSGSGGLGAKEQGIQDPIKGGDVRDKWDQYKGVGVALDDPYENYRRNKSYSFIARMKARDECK

Target	log2 fold change (bafetinib)	log2 fold change [1]	log2 fold change (nilotinib)	log2 fold change [2]	log2 fold change (dasatinib)	log2 fold change [3]	log2 fold change [4]	log2 fold change [5]	log2 fold change (tipifarnib)	log2 fold change (mubritinib)	log2 fold change [6]	log2 fold change [7]	log2 fold change [8]	log2 fold change [9]	log2 fold change (entinostat)	log2 fold change (vorinostat)	log2 fold change (citarinostat)	log2 fold change (silmitasertib)	log2 fold change [10]	log2 fold change [11]
CDK12 (UniProt Q9NYV4)	0.298	0.079	0.136	-0.631 (active)	0.23	-0.301	-0.484	-0.123	0.156	-0.043	-0.002	0.005	0.06	0.01	0.005	0.089	-0.051	-0.081	0.179	-0.242
CRLF3 (UniProt Q8IUI8)	-0.032	-0.045	-0.043	-0.117	-0.145	0.011	0.025	0.024	-0.018	0.032	0.016	-0.233	-0.165	-0.105	0.025	-0.023	0.047	0.104	-0.003	-0.057
CHERP (UniProt Q8IWX8)	0.057	0.092	-0.13	-0.353	-0.086	0.011	0.011	0.025	0.005	-0.07	0.015	-0.054	-0.096	-0.095	0.129	0.099	-0.001	0.03	-0.121	-0.042
C4orf33 (UniProt Q8N1A6)	-0.143	0.01	0.03	-0.024	-0.002	-0.1	0.056	0.031	-0.007	0.054	0.152	-0.003	-0.218	-0.061	-0.156	-0.05	0	-0.126	0.019	-0.063
CD55 isoform 7 (UniProt P08174)	0.168	-0.06	0.086	0.027	0.096	-0.026	-0.051	-0.012	-0.027	-0.075	-0.048	0.028	0.128	0.108	0.018	-0.044	0.009	-0.006	-0.043	-0.047
CRKL (UniProt P46109)	-1.41 (active)	0.013	-1.34 (active)	-0.054	-2.17 (active)	0.023	0.004	0.028	0.024	0.049	-1.11 (active)	-0.019	-0.015	-0.005	0.004	0.023	0.005	0.066	-0.031	-0.064
CAMK2G isoform 6 (UniProt Q13555)	0.064	-0.148	0.002	0.642 (active)	-0.11	0.083	0.01	-0.073	-0.025	-0.008	-0.306	-0.033	0.038	0.057	0.119	0.119	-0.02	0.158	0.177	-0.053
CDC42BPB (UniProt Q9Y5S2)	0.22	-0.034	0.062	-0.118	-0.029	0.106	-0.054	-0.017	0.094	0.177	-0.205	0.054	-0.254	-0.012	0.155	0.06	0.085	-0.087	-0.057	-0.201
